Drawing on PubChem BioAssay (Tox21), this text covers Potency for 9 molecules.

Inconclusive results are not listed. Active and inactive are the calls of the source. Unless noted, the call rests on the fitted dose curve; in most records, active means well fitted curve in the direction sought with a large enough effect in the repeat runs; inconclusive means weak or mixed curves; inactive means no such curve, though single readings can be large; an effect the other way counts as inactive or inconclusive.

Assay [1] can be described thus: qHTS assay to identify small molecule antagonists of the peroxisome proliferator-activated receptor delta (PPARd) signaling pathway - cell viability counter screen (AID 743213). Further: nearly all actives have a fitted effect of over 50% in size. Further: potency means the concentration at half of the fitted maximal effect. The essentials: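 Same-well viability: cells pre-incubated 5 h, dosed with compound plus 300 nM L165041, kept 17 h at 37 C, FRET substrate 2 h RT, then CellTiter-Glo 30 min RT and luminescence.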
A general note: Quantitative high-throughput screening tests each substance at several concentrations.

The target in assay [2] is Bile acid receptor (Homo sapiens) (UniProt Q96RI1). Kind of assay: qHTS assay to identify small molecule antagonists of the farnesoid-X-receptor (FXR) signaling pathway (AID 743217; active means well fitted inhibition curve with a large enough effect in the signal ratio in the repeat runs, not every such curve was filed as active; the % refers to the signal ratio; further: potency means the concentration at half of the fitted maximal effect). A digest of the protocol: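 Cells carrying a UAS-driven beta-lactamase reporter (GeneBLAzer FXR-UAS-bla HEK 293T) were plated and rested 5 h at 37 °C. Compounds in DMSO were added alongside chenodeoxycholic acid agonist at 50 uM final and left 16 h at 37 °C before FRET substrate readout.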
Bile acid receptor (Homo sapiens), sequence (Q96RI1 whole entry, looked up): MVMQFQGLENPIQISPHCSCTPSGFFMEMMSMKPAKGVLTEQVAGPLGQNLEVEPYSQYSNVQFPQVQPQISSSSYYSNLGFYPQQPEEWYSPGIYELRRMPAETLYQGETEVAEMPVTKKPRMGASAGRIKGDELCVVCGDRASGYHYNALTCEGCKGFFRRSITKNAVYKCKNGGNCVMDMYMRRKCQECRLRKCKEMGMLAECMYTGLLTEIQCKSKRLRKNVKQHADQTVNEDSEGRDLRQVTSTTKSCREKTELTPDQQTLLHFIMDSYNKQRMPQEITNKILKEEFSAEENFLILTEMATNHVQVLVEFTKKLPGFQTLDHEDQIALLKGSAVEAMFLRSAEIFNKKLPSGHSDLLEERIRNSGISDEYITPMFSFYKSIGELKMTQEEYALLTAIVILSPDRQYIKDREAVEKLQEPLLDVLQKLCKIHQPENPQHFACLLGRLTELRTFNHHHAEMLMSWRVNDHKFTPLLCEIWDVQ

The nature of assay [3]: qHTS assay to identify small molecule antagonists of the farnesoid-X-receptor (FXR) signaling pathway - cell viability counter screen (AID 743221; active means well fitted cell-killing curve with a large enough effect in the repeat runs, not every such curve was filed as active; further: nearly all actives have a fitted effect of over 50% in size; further: potency means the concentration at half of the fitted maximal effect). The essentials:
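HEK 293T FXR-bla cells, 5 h pre-incubation; compound + CDCA 50 uM final, 16 h, 37 C; beta-lactamase FRET read first, then CellTiter-Glo luminescence, 30 min RT.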

Assay [4] can be described thus: qHTS assay to identify small molecule agonists of the vitamin D receptor (VDR) signaling pathway - cell viability counter screen (AID 743224). Further: nearly all actives have a fitted effect of over 50% in size. Further: potency means the concentration at half of the fitted maximal effect. The essentials:
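Cells: VDR-bla, 2,000/well, settled 4 h. Treatment: compounds in DMSO, 16 h, 37C/5% CO2. Readout: CellTiter-Glo luminescence after 30 min RT.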

The nature of assay [5]: qHTS assay to identify small molecule antagonists of the vitamin D receptor (VDR) signaling pathway - cell viability counter screen (AID 743225). Further: nearly all actives have a fitted effect of over 50% in size. Further: potency means the concentration at half of the fitted maximal effect. A digest of the protocol:
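Viability counter screen run in the same wells as the beta-lactamase reporter assay: HEK 293T VDR-UAS-bla cells, 16 h compound exposure at 37C with 3 nM (final) 1-alpha,25-dihydroxyvitamin D3. CellTiter-Glo luminescence, 30 min, room temperature.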

Assay [6] in a line: qHTS assay to identify small molecule agonists of the NFkB signaling pathway - cell viability counter screen (AID 1159515; calls by dose curve; further: nearly all actives have a fitted effect of over 55% in size; further: potency means the concentration at half of the fitted maximal effect). The essentials:
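Cells are seeded (2,000 NFkB-bla ME-180 per well), rested overnight, and dosed with DMSO-dissolved compounds for 5 hr at 37 C. Viability is then read by CellTiter-Glo luminescence after 30 min at room temperature.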

Assay [7] is described as follows: qHTS assay to identify small molecule agonists of the endoplasmic reticulum stress response signaling pathway - cell viability counter screen (AID 1159517; calls by dose curve; further: nearly all actives have a fitted effect of over 50% in size; further: potency means the concentration at half of the fitted maximal effect). A digest of the protocol: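 Steps: seed 1,500 ESRE-bla HeLa cells per well; incubate overnight at 37 C, 5% CO2; add compounds in DMSO for 5 hr; run FRET substrate 2 hr RT; add CellTiter-Glo, wait 30 min, read luminescence.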

The nature of assay [8]: qHTS assay to identify small molecule antagonists of the retinoid-related orphan receptor gamma (ROR-gamma) signaling pathway - cell viability counter screen (AID 1159520). Further: nearly all actives have a fitted effect of over 50% in size. Further: potency means the concentration at half of the fitted maximal effect. The essentials:
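Tet-on ROR gamma CHO cells were given compounds for 2 hr, then doxycycline hyclate at 1 uM final, and incubated 16 hr at 37 C. Viability was measured as ATP content by CellTiter-Glo luminescence.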

Assay [9] addresses Nuclear receptor ROR-gamma (Homo sapiens) (UniProt P51449). Briefly: qHTS assay to identify small molecule antagonists of the retinoid-related orphan receptor gamma (ROR-gamma) signaling pathway (AID 1159521; further: nearly all actives have a fitted effect of over 50% in size; further: potency means the concentration at half of the fitted maximal effect). A digest of the protocol: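 Luminescence readout (ONE-Glo, 30 min RT) after 16 h doxycycline induction; loss of signal scored as antagonism. CHO cells with TET-inducible RORγ and RORE-LUC reporter; compounds added 2 h before 1 uM final doxycycline.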

A short description of assay [10]: qHTS assay to identify small molecule agonists of the AP-1 signaling pathway - cell viability counter screen (AID 1159525; calls by dose curve; further: nearly all actives have a fitted effect of over 55% in size; further: potency means the concentration at half of the fitted maximal effect). A digest of the protocol: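 Same-well cytotoxicity counter screen of the Tox21 10K library in ME-180 cells. The readout is ATP-dependent luminescence after 5 h compound treatment. Data are normalised to DMSO and tetra n-octyl ammonium bromide controls.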

A short description of assay [11]: qHTS assay to identify small molecule agonists of the farnesoid-X-receptor (FXR) signaling pathway - cell viability counter screen (AID 743218). Further: nearly all actives have a fitted effect of over 45% in size. Further: potency means the concentration at half of the fitted maximal effect. The essentials: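 Cells were seeded, left 5 h at 37 C and 5% CO2, then dosed with compound in DMSO for 16 h. After the beta-lactamase FRET read, CellTiter-Glo was added and luminescence measured 30 min later.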
Assay [12] has as its target Peroxisome proliferator-activated receptor delta (Homo sapiens) (UniProt Q03181). Kind of assay: qHTS assay to identify small molecule agonists of the peroxisome proliferator-activated receptor delta (PPARd) signaling pathway (AID 743212; calls by dose curve). The essentials: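 Read-out: beta-lactamase FRET fluorescence after 2 h room-temperature incubation with LiveBLAzer B/G substrate. Cells were HEK293H carrying a UAS-bla reporter for PPARd, treated at 37 C with DMSO-dissolved compounds.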

For assay [13] the target is unchanged. Briefly: qHTS assay to identify small molecule antagonists of the peroxisome proliferator-activated receptor delta (PPARd) signaling pathway (AID 743215; active means well fitted inhibition curve with a large enough effect in the signal ratio in the repeat runs, not every such curve was filed as active; the % refers to the signal ratio;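 further: cells stimulated with agonist L165041 at 300 nM final during compound exposure; series mostly up to about 62 µM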). A digest of the protocol: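 Cells: HEK293H with a UAS-driven beta-lactamase reporter responsive to PPARd. Compounds were co-added with L165041 (300 nM, final) and incubated 17 h at 37 C before a 2 h room-temperature FRET substrate step and fluorescence reading.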

Assay [14] is described as follows: qHTS assay to identify small molecule agonists of the RXR signaling pathway - cell viability counter screen (AID 1159529). Further: nearly all actives have a fitted effect of over 50% in size. Further: potency means the concentration at half of the fitted maximal effect. A digest of the protocol: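 Luminescence from CellTiter-Glo (30 min, RT) measured viability in the same wells as the beta-lactamase reporter readout. Cells: GeneBLAzer RXR-alpha HEK 293T, 2% charcoal-stripped FBS. Compound exposure 16 hr, 37 C.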

The target in assay [15] is Bile acid receptor (Homo sapiens) (UniProt Q96RI1). Kind of assay: qHTS assay to identify small molecule agonists of the farnesoid-X-receptor (FXR) signaling pathway (AID 743220; active means well fitted activation curve with a large enough effect in the signal ratio in the repeat runs, not every such curve was filed as active; the % refers to the signal ratio). The essentials:
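FXR-UAS-bla HEK 293T cells carrying a UAS-driven beta-lactamase reporter were plated for 5 h at 37C/5% CO2, then exposed to DMSO-dissolved Tox21 10K compounds for 16 h at 37C. A LiveBLAzer B/G FRET substrate was loaded for 2 h at room temperature before fluorescence reading.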

Assay [16] addresses Vitamin D3 receptor (Homo sapiens) (UniProt P11473). Briefly: qHTS assay to identify small molecule antagonists of the vitamin D receptor (VDR) signaling pathway (AID 743223; active means well fitted inhibition curve with a large enough effect in the signal ratio in the repeat runs, not every such curve was filed as active; the % refers to the signal ratio; further: potency means the concentration at half of the fitted maximal effect). A digest of the protocol:
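Beta-lactamase reporter read-out: FRET substrate fluorescence after 2 h at room temperature, following 16 h exposure of VDR-bla cells to test compound plus 3 nM (final) 1alpha,25-dihydroxyvitamin D3 agonist at 37C.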

Peroxisome proliferator-activated receptor delta (Homo sapiens), sequence (Q03181 whole entry, looked up): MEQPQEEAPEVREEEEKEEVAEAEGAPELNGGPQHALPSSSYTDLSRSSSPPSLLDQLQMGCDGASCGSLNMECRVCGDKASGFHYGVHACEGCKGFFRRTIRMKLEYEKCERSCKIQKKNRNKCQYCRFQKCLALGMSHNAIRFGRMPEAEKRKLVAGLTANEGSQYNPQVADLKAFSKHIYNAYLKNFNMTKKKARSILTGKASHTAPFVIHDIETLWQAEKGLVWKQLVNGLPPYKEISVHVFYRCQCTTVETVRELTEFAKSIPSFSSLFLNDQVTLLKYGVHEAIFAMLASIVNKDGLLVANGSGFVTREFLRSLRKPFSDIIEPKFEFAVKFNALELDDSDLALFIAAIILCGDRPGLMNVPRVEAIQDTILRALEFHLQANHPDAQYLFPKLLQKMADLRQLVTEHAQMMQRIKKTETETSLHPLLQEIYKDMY
Vitamin D3 receptor (Homo sapiens), sequence (P11473 whole entry, looked up): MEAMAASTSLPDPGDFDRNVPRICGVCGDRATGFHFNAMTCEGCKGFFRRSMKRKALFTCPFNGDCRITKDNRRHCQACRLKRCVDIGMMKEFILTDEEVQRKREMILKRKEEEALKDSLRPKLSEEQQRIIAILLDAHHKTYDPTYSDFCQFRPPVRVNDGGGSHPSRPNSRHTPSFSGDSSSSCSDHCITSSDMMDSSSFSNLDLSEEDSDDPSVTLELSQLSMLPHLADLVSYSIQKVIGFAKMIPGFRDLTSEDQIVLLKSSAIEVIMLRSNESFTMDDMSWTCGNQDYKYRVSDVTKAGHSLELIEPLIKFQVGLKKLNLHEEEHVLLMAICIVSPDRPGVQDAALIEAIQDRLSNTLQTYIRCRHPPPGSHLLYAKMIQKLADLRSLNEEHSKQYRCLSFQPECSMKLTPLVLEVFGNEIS

For the molecule `CCCCCCCCn1sc(Cl)c(Cl)c1=O`, the Potency in [1] was 3.89 µM (active); in assay [2], 43.6 µM (active); in [3], 9.77 µM (active); in [4], 2.75 µM (active); in assay [5], 6.92 µM (active); in [6], 9.77 µM (active). Moreover, the Potency in [7] is 3.47 µM (active); in [8] it was 2.73 µM (active); in assay [9] it was 4.86 µM (active); in [10] it was 19.5 µM (active).
Regarding `CCCCCCCCCCCCc1ccc(O)cc1`, the Potency was 24.5 µM (active) in [1]; 34.7 µM (active) in assay [11]; 43.6 µM (active) in assay [3]; 12.3 µM (active) in [4]; 17.4 µM (active) in [5]; 24.5 µM (active) in assay [6]. For the same molecule, the Potency is 21.9 µM (active) in assay [7], 30.6 µM (active) in [8], 24.3 µM (active) in assay [9] and 17.4 µM (active) in assay [10].
For `O=C(O)c1cc(O)c2c(c1)C(=O)c1cccc(O)c1C2=O`, the Potency result in [12], in [13], in [11], in assay [3], in [4] and in assay [5] was “inactive” each time. Also, the Potency entry in assay [6], in assay [7], in [8], in assay [9] and in assay [10] was “inactive” in each case.
For `CCOc1ccc2nc3cc(N)ccc3c(N)c2c1`, the Potency entry in assay [1], in assay [13], in assay [11], in assay [4], in assay [5] and in assay [6] was “inactive” throughout. Moreover, the Potency result in assay [7], in assay [8], in assay [9] and in assay [10] was “inactive” each time.
With `Oc1cc2ccccc2c2ccccc12`, the Potency is 5.49 µM (active) in assay [1]; 9.77 µM (active) in [3]; 2.45 µM (active) in [4]; 4.36 µM (active) in [5]; 4.9 µM (active) in [6]; 11 µM (active) in [7]. Further, the Potency in [8] was 17.2 µM (active); in [9] it was 12.2 µM (active); in [10], 11 µM (active); in [14], 4.9 µM (active).
With `CCCCCCCC[N+](CCCCCCCC)(CCCCCCCC)CCCCCCCC`, the Potency in assay [1] is 6.9 µM (active); in [3], 21.8 µM (active); in [4] it was 8.69 µM (active); in [5], 7.75 µM (active); in assay [6], 24.5 µM (active); in assay [7], 43.6 µM (active). The results for the Potency in assay [8], in assay [9] and in assay [10] were 8.62 µM (active), 6.1 µM (active) and 15.5 µM (active), respectively.
Regarding `OCCN(CCO)c1nc(N2CCCCC2)c2nc(N(CCO)CCO)nc(N3CCCCC3)c2n1`, the Potency entry in assay [11], in assay [3], in [6], in assay [7], in assay [8] and in assay [9] was “inactive” each time. The Potency result in assay [10] and in assay [14] was “inactive” throughout.
On to `CCCCCCCCCCCCCCCC[N+](C)(C)CCN(Cc1ccc(OC)cc1)c1ncccn1`, for which the Potency result in assay [13] and in assay [15] was “inactive” each time. The Potency in [11] is 29.8 µM (active); in assay [3], 26.6 µM (active); in assay [5], 19 µM (active); in [6], 23.9 µM (active); in [7], 21.3 µM (active); in assay [8], 29.8 µM (active). For the same molecule, the Potency in [9] is 33.5 µM (active); in [10] it was 21.3 µM (active); in assay [14] it was 5.35 µM (active).
`CCOC(=O)O[C@H](C)OC(=O)c1ccc2c(c1)cc(C(=O)NC1CCN(C(C)C)CC1)n2Cc1cc(-c2ccc(Cl)s2)on1`: the Potency is 18.2 µM (active) in assay [1]; 16.2 µM (active) in assay [11]; 45.8 µM (active) in assay [3]; 16.2 µM (active) in assay [16]; 14.5 µM (active) in [4]; 45.8 µM (active) in [6]. For the same molecule, the Potency in assay [7] is 45.8 µM (active); in [8], 11.4 µM (active); in [9], 4.54 µM (active); in [10], 16.2 µM (active).
